This is an account of results in PMC4336329 (PLoS ONE, 2015).

The campaign covered roughly 310,000 compounds. About 14,000 (4.5%) showed an effect of 50% or more. The effect is printed as a negative number. For the sample, strong results were picked, then their nearest neighbours and some compounds at random.
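Further: peak tail current of the secondary pulse compared with the same well before compound.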

Sequence of human ether-à-go-go-related gene (hERG) potassium channel (Q12809 whole entry, looked up): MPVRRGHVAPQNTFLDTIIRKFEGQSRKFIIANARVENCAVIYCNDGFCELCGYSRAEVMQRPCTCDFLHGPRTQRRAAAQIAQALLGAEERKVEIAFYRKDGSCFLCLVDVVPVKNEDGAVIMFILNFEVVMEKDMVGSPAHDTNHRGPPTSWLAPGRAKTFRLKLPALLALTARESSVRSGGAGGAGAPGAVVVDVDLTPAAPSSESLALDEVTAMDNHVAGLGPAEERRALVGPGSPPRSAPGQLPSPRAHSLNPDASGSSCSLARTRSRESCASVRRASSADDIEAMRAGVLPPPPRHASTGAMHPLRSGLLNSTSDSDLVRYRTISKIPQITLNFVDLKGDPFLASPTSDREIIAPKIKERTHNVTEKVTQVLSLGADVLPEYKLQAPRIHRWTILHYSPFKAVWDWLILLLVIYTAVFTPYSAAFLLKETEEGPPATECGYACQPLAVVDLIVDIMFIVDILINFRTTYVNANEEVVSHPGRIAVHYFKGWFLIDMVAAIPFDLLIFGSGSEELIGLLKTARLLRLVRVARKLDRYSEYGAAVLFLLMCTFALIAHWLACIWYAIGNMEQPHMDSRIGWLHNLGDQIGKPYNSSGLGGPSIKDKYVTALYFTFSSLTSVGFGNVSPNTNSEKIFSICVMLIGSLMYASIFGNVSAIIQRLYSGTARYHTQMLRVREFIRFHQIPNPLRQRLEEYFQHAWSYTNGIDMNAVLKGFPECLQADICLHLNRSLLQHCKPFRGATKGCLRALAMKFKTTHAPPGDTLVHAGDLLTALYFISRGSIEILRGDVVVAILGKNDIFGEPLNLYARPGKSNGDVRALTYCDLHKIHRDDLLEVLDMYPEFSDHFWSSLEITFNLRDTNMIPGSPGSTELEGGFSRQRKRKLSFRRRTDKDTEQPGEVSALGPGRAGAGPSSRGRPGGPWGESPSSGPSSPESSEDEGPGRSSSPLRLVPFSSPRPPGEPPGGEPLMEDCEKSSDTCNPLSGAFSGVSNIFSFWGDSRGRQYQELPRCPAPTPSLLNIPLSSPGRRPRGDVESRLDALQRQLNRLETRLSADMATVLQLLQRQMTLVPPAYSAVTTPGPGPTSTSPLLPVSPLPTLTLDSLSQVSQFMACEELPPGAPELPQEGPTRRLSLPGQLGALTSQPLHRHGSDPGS

This test has as its target human ether-à-go-go-related gene (hERG) potassium channel (human, UniProt Q12809). The test is described as follows: primary screen, population patch clamp on CHO cells stably expressing hERG; higher = less effect of the substance.
For the compound `Cc1cccc(Nc2nc(N)nc(CN3CCN(C)CC3)n2)c1`, the “hERG current change (%, negative = inhibition) at 10uM” value stood at -39.2%.
As for `CCc1cccc2c(C(=O)COC(=O)c3cnc(C)cn3)c[nH]c12`, the figure is 2.87%; as for `Cc1ccn2cc(-c3cnoc3C)nc2c1`, 6.49%.
For the compound `Cc1cc(C)cc(NC(=O)CN2CCC(C(=O)c3ccccc3)CC2)c1`, the “hERG current change (%, negative = inhibition) at 10uM” value came to -48.6%.
For `CCn1cc(CNC(=O)c2cc(-c3cc(OC)ccc3OC)nc3ccccc23)c(C)n1`, the “hERG current change (%, negative = inhibition) at 10uM” value is reported as -53.9%.
With `CC1(C)CC(=O)c2cn3nc(C(F)(F)F)nc3nc2C1`, the “hERG current change (%, negative = inhibition) at 10uM” value is listed as 4.21%.
Next, `O=C(CN1CCN(C/C=C/c2ccccc2)CC1)Nc1ccccc1C(=O)NC1CC1`: -80.5%; `COc1ccc(-n2nc3c(c2NC(=O)c2ccc(Br)o2)CS(=O)(=O)C3)cc1`: -16.4%; `O=C(O)Cn1c2c(c3ccccc31)CCCC2`: 7.39%.
In the case of `O=C(NCc1ccc(F)cc1)N[C@@H](Cc1ccccc1)C(=O)O`, the “hERG current change (%, negative = inhibition) at 10uM” value is recorded as 7.44%.
Consider `COc1ccc(NS(=O)(=O)c2c(C)n(C)c(=O)n(C)c2=O)cc1`, for which the “hERG current change (%, negative = inhibition) at 10uM” value amounted to 15.5%.
As for `Cn1c(SCC(=O)NCc2ccccc2)nc2c([nH]c3ccccc32)c1=O`, the figure is 8.94%; as for `CCCc1nc(SCC(=O)Nc2cc(C)on2)c2c(=O)n(C)c(=O)n(C)c2n1`, -2.26%; as for `C=CCSc1nnc(C)c(/C=C/Nc2ccc(Cl)cc2)n1`, -9.44%.
Next, `C/C(=N/NC(=O)c1ccc2c(c1)OCO2)c1cccc([N+](=O)[O-])c1`: -10.1%.
Next, `COCCn1nnnc1CN(CCc1ccc(OC)c(OC)c1)Cc1cc2ccc(C)cc2[nH]c1=O`: -42.8%.
For `CN(Cc1ccc(F)cc1)C(=O)c1cccc(S(=O)(=O)N2CCN(c3ccc(F)cc3)CC2)c1`, the “hERG current change (%, negative = inhibition) at 10uM” value is on record as -34.6%.
As to `CCOC(=O)N1CCN(CC(O)c2ccc3cc[nH]c3c2)CC1` (stereo not drawn), the “hERG current change (%, negative = inhibition) at 10uM” value is given as -30.4%.
`Cc1cccc(/C=C2/Sc3ccc(C(=O)NCCN4CCCC4)cc3NC2=O)c1`: the “hERG current change (%, negative = inhibition) at 10uM” value is listed as -54.7%.
Next, `CC1CCCN(CCCNC(=O)C2CCCN(c3ncnc4c3nc3n4CCCCC3)C2)C1` (stereo not drawn): -4.72%.
As for `CO/N=C(\C(=O)O)c1csc(NN=C(C)C)n1`, the figure is 16.2%.
Next, `COCCN(CCOC)c1nc(-c2ccc(Cl)cc2)nc2ccccc12`: -5.82%; `CCOC(=O)c1sc2nc(C)nc(NC3CCC(O)CC3)c2c1C` (stereo not drawn): 2.9%; `C=CCn1cc(C(=O)c2cc(Br)ccc2O)cc(C#N)c1=O`: -17.5%.
On to `COc1ccc(/C=C/C(=O)NCCCn2ccnc2)cc1`, for which the “hERG current change (%, negative = inhibition) at 10uM” value is recorded as -30.9%.
In the case of `Cc1ccc(-c2noc(C3CCCN(C(=O)c4cccc(Cl)c4)C3)n2)o1` (stereo not drawn), the “hERG current change (%, negative = inhibition) at 10uM” value was -43.4%.
Next, `CN(C)/C=N/c1nc2nccc(-c3ccc(F)cc3)n2n1`: 13.8%.
`CCN(CC)C(=O)C1CCCN(c2ccc([N+](=O)[O-])cc2)C1` (stereo not drawn): the “hERG current change (%, negative = inhibition) at 10uM” value was -52.2%.
Next, `CCCCOC(=O)C(C)Sc1n[nH]c(=O)[nH]c1=O` (stereo not drawn): -5.93%; `COC(=O)c1cc(-c2ccccc2)sc1NC(=O)CN1C(=O)c2ccccc2C1=O`: 15.9%.
In the case of `CC(C)C[C@H](NC(=O)c1nc[nH]c1C(=O)N1CC[NH2+]CC1)C(=O)OCc1ccccc1.[Cl-]`, the “hERG current change (%, negative = inhibition) at 10uM” value was determined as 20.5%.
As for `O=[N+]([O-])c1ccc(N=Nc2c(Cl)cc(O)cc2Cl)cc1`, the figure is 18.2%; as for `Cc1c(Cl)cnc(NC(=O)COC(=O)c2ccc([N+](=O)[O-])s2)c1Cl`, 6.06%; as for `CCN(CCCNC(=O)c1cc2c(-c3cccc(OC)c3)nn(C)c2s1)Cc1ccccc1`, -68.1%.
As for `Cc1ccc(C(CC(=O)N2CCNCC2)c2ccccc2)c(O)c1C` (stereo not drawn), the figure is -63.8%.
As for `Cc1ccc2cc(CCNC(=O)c3ccc4c(c3)OCO4)c(=O)[nH]c2c1C`, the figure is 4.17%; as for `Cc1cc(C)n(C(=O)COc2c(C)cccc2C)n1`, 11%; as for `O=C(CN1CCN(c2ccccc2)CC1)Nc1cccc([N+](=O)[O-])c1`, 2.69%.
Take `COc1cc(C2NC(=O)NC(C)=C2[N+](=O)[O-])cc(OC)c1OC` (stereo not drawn): the “hERG current change (%, negative = inhibition) at 10uM” value is 9.03%.
Next, `CCCCN(CC)Cc1c(C)[nH]c2ccccc2c1=O`: -20.7%; `O=C(CSc1nnc(Cn2c(=O)sc3ccccc32)n1-c1ccccc1)N1CCCCCC1`: -12.5%; `Cc1ccc(S(=O)(=O)N2CCC(=O)N(C(COCc3ccccc3)C(C)C)CC2)cc1` (stereo not drawn): -23.2%.
As for `C=C(C)CC1(NC(C)c2ccccc2)CCCCC1` (stereo not drawn), the figure is 4%.
Next, `CCN1CCN(CC(=O)Nc2ccc(Cl)c(Cl)c2)C(=O)C1=O`: -5.76%.
For `CSCCC(NC(=O)c1cc(S(=O)(=O)N2CCOCC2)ccc1F)c1nc2ccccc2[nH]1` (stereo not drawn), the “hERG current change (%, negative = inhibition) at 10uM” value is -5.27%.
Consider `CNC(=O)CCCN1C(=O)c2ccccc2Sc2ncccc21`, for which the “hERG current change (%, negative = inhibition) at 10uM” value came to 23.9%.
Next, `Cc1ccccc1C1N(c2nccs2)C(=O)C2CCCN21` (stereo not drawn): -62.5%; `CCc1nn(CC(=O)NCCCN2CCN(C)CC2)c(=O)c2cc3sc(C)cc3n12`: 14.8%; `COc1cc2ncnc(NCc3ccc(Cl)cc3)c2cc1OC`: -31.2%.
On to `CC(=O)c1ccc(NC(=O)C(C)N(C)CC(=O)Nc2cccc(F)c2)cc1` (stereo not drawn), for which the “hERG current change (%, negative = inhibition) at 10uM” value was -17.3%.
`O=C(N/C(=C\c1cccc([N+](=O)[O-])c1)C(=O)N1CCOCC1)c1cccc(Br)c1`: the “hERG current change (%, negative = inhibition) at 10uM” value was -4.26%.
As for `Cc1oc(-c2cc3c(cc2Cl)OCO3)nc1CN1CCCC(C(=O)N2CCOCC2)C1` (stereo not drawn), the figure is -24.7%; as for `Cc1cc(C(=O)CSc2nnc(-c3ccc(F)cc3)o2)c(C)n1CC1CCCO1` (stereo not drawn), -7.13%; as for `CCN(CC)C(=O)Cn1c(=O)n(CCC(=O)Nc2ccc(F)cc2)c(=O)c2sccc21`, 14.9%.
Take `Cc1c2ccccc2nc2ccccc12`: the “hERG current change (%, negative = inhibition) at 10uM” value is listed as -1.84%.
Turning to `CCn1c(SCC(=O)NNC(=O)c2ccc(C)cc2)nnc1-c1ccncc1`, the “hERG current change (%, negative = inhibition) at 10uM” value came to -0.879%.
Regarding `CN(CC(=O)Nc1ccc(Cl)c(C(F)(F)F)c1)C(=O)c1cn2ccccc2n1`, the “hERG current change (%, negative = inhibition) at 10uM” value is -61.9%.
Next, `O=C(CCC(=O)N1CCOc2ccccc21)NC1CCN(Cc2ccccc2)CC1`: -51%; `O=C(/C=C/c1cn(-c2ccccc2)nc1-c1ccc2c(c1)OCCO2)NCCO`: -51.1%.
With `CCc1cccc2c(C(=O)COC(=O)c3nn(C)c(=O)c4ccccc34)c[nH]c12`, the “hERG current change (%, negative = inhibition) at 10uM” value is given as -65.6%.
As for `O=C(NCCc1c[nH]c2ccccc12)c1ccc(Cl)cc1`, the figure is -12.7%.
As for `C=CCOC(=O)C1=C[C@@H](c2csc3ccccc23)[C@H](CCCO)[C@@H](OCC)O1`, the figure is -27.7%.
For `CCc1c(C)nc2ncnn2c1N1CCC(C(=O)NCc2cccc(OC)c2)CC1`, the “hERG current change (%, negative = inhibition) at 10uM” value is reported as -38.6%.
Next, `COc1ccc(CC(=O)NCC2CCCN(Cc3cccc(SC)c3)C2)cc1` (stereo not drawn): -34.6%; `COc1ccccc1NC(=O)CCSc1nnc(-c2ccncc2)o1`: -2.96%.
On to `Cc1nc2c(-c3ccc(F)cc3)c(C)nn2c(C)c1CCC(=O)NCc1ccco1`, for which the “hERG current change (%, negative = inhibition) at 10uM” value is -19.9%.
Next, `COc1ccccc1C(=O)Nc1ccnn1C1CCN(Cc2cnn(C)c2C)CC1`: -63.7%; `O=C(NCc1ccccc1)N1CCN(c2ccccc2F)CC1`: 1.22%.
As for `Brc1ccc(-c2c(-c3ccsc3)sc3ccccc23)cn1`, the figure is 14.1%.
As for `Nn1c(SCC(=O)N2CCN(S(=O)(=O)c3ccccc3)CC2)nnc1-c1cccs1`, the figure is -10.1%.
In the case of `NC(=S)Nc1cccc2cnccc12`, the “hERG current change (%, negative = inhibition) at 10uM” value was 1.4%.
Next, `COC(=O)C1=C(C)N(Cc2ccccc2)C(=NCCc2cccnc2)N[C@H]1c1ccccc1`: -63%; `COc1cc(OC)c(C(=O)OCC(=O)c2cc(C)n(CC3CCCO3)c2C)cc1OC` (stereo not drawn): 13.3%.
As for `COc1ccc(N2CCC(N3CCN(C)C(CCO)C3)CC2)cc1` (stereo not drawn), the “hERG current change (%, negative = inhibition) at 10uM” value is 10.2%.
Next, `Cc1c(N2CCCC2)cc2c(c1NC(=O)c1ccccc1Cl)C(C)(C)CC2(C)C`: -25.6%; `Cc1cccc2cc(CN(Cc3cccnc3)C(=O)c3cccs3)c3nnnn3c12`: 26.1%; `Cc1ccccc1-c1noc(-c2ccccc2C(=O)NCC2CCCO2)n1` (stereo not drawn): -3.02%.
Next, `CC(C)(C)c1ccc(C(=O)C2CCCN(C(=O)C3CCOCC3)C2)cc1` (stereo not drawn): -7.14%; `CC1(C)CC(N2CCCC2)=CC(=[N+]2CCCC2)C1.[I-]`: -12.1%; `CC(C)CC(N)c1cn([C@@H](CCC(=O)O)C(=O)N2CCNCC2)nn1.Cl` (stereo partly drawn): 17.2%.
Turning to `Cc1nc2ncnn2c(C)c1C/C=C/c1ccccc1`, the “hERG current change (%, negative = inhibition) at 10uM” value is given as -15.3%.
Take `O=C(C1CC1)N1CCc2cc(Br)cc(S(=O)(=O)NCc3ccc4c(c3)OCO4)c21`: the “hERG current change (%, negative = inhibition) at 10uM” value is -64.8%.
As for `CCN(CC(=O)NCc1cccs1)C(=O)COc1ccc(C(C)=O)cc1`, the figure is -45.1%; as for `Cc1csc(NC(=O)CSc2nnc(-c3ccoc3C)n2CCc2ccccc2)n1`, -59.7%.
Next, `COc1cccc(NC(=S)N2CCC(NC(=O)c3ccco3)CC2)c1`: -11%; `O=C(N/N=C/c1ccco1)C1CC1c1ccccc1` (stereo not drawn): -4.18%.
On to `CCOC(=O)C1CCCN(c2c(NCCN3CCCCC3C)c(=O)c2=O)C1` (stereo not drawn), for which the “hERG current change (%, negative = inhibition) at 10uM” value was found to be 5.47%.
